Compound activity from PubChem BioAssay.
In the library only some 4.1% were active in any assay of this set; here they are far more common.
DAX1 inh-1: DAX1 (NR0B1) inhibitors on StAR promoter, primary screen, cell-based, luminescence, SF-1 (NR5A1), full-length DAX-1; inhibition, % at 6.8 µM; actives 1.1% (n = 370,000); HEK293T StAR-luciferase reporter, SF-1/DAX-1 repression relief;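 active = inhibition above the mean over all tested compounds plus 3 SD, cut at about 3.6% in these data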;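 also: 0% = DAX-1 cells with DMSO and 100% = cells lacking DAX-1 with DMSO; higher inhibition means more luminescence from relief of DAX-1 repression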
hgDAF12 agonist: H. glycines DAF-12 receptor agonists, primary screen, cell-based, luminescence, HEK293, GAL4 fusion, UAS-luciferase; Nuclear hormone receptor DAF-12 (Heterodera glycines), GAL4 fusion; HEK293 GAL4-hgDAF12 UAS-luciferase reporter, agonist luminescence; normalized to butyrate control; activation, % at 6.8 µM; actives 1.8% (n = 370,000); AID 687014, 2013;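 active = activation above a cutoff set at the mean of all screened compounds plus 3 SD, cut at about 10% in these data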;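 also: 0% = DMSO wells and 100% = sodium butyrate wells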
DAX1 inh-2: DAX1 (NR0B1) inhibitors, primary screen, cell-based, HEK293, Gal4-DAX1, luciferase luminescence | Nuclear receptor subfamily 0 group B member 1 (Homo sapiens), P51843 | HEK293 Gal4-DAX1 luciferase reporter | inhibition, % at 6.75 µM | actives 0.99% (n = 340,000) | AID 504766, 2011;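 active = inhibition above the mean over all tested compounds plus 3 SD, cut at about 4.2% in these data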;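 also: 0% = DAX1-transfected cells with DMSO and 100% = empty-vector control cells with DMSO; inhibition shows as a rise in luminescence from relieved DAX1 repression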
Target sequence (P51843 207-470 limits assumed): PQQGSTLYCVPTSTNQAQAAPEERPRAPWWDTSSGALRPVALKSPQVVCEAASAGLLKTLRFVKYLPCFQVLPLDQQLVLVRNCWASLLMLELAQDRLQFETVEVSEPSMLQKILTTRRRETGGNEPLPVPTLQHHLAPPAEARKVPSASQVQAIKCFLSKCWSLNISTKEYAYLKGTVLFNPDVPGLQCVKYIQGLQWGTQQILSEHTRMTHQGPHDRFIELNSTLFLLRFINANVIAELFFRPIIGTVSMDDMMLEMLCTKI
ssDAF12 agonist: S. stercoralis DAF-12 nuclear receptor activators, primary screen, cell-based, luminescence, HEK293, GRIP1 co-expression, lit1-tk-luc. Nuclear hormone receptor DAF-12 (Strongyloides stercoralis). HEK293 ssDAF-12/GRIP1 lit1-tk-luc reporter; % of 3 µM dafachronic acid response. activation, % at 6.8 µM. actives 1% (n = 370,000). AID 652126, 2013;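 active = activation above the mean over all tested compounds plus 3 SD, cut at about 0.9% in these data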;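 also: 0% = DMSO-only wells and 100% = 3 µM delta7-dafachronic acid wells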
hcDAF-12 act: H. contortus DAF-12 nuclear receptor activators, primary screen, cell-based, luminescence, HEK293, lit1-tk-luc reporter; HEK293 hcDAF-12 lit1-tk-luc reporter; 0% DMSO, 100% Δ7-dafachronic acid; activation, % at 6.8 µM; actives 1.4% (n = 370,000);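 active = activation above the mean of all tested compounds plus 3 SD, cut at about 5.5% in these data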;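 also: 100% = response to 3 µM Δ7-dafachronic acid high control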
An asterisk follows results filed as active; · = not tested or not shown.

SMILES	DAX1 inh-1	hgDAF12 agonist	DAX1 inh-2	ssDAF12 agonist	hcDAF-12 act
COC(=O)C1(C(=O)OC)C[C@H](/C=C/c2ccccc2)N(Cc2ccccc2OC)[C@@H]1c1ccccc1	3.9*	1	·	-1	-1
Fc1ccc2nc(-c3ccccc3)ccc2c1	2	7	·	0	1
Cc1ccc2nc(NCCc3ccc(Cl)cc3)c3nncn3c2c1	0	0	1	-1	0
COc1ccccc1N1CCN(/N=C/C=C\c2ccco2)CC1	4.1*	10	1	0	5
Cc1ccccc1C1CCC2(CC1)CCN(CC[C@@H](O)c1ccccc1)C2=O (stereo not given in full)	·	2	·	-2	-1
Cc1cc(C(=O)COC(=O)c2n[nH]c3ccccc23)c(C)n1C	4.5*	17*	2	1.2*	8.1*
CN1CCN(CC(=O)NN(Cc2ccccc2)c2ccccc2)CC1	0	-3	4.5*	-1	0
Cc1ccnc(N(C(=O)c2cccs2)C(=O)c2cccs2)c1	2	13*	3	0	2
CC(=O)c1ccccc1NC(=O)c1ccc2c(c1)NC(=O)C(C)S2 (stereo not given)	3	2	-1	-1	2
O=c1c2ccccc2n(Cc2ccccc2)n1[C@@H](Cc1ccccc1)Cn1cc(-c2ccc(-c3ccccc3)cc2)nn1	0	-3	·	-2	-1
Fc1ccc(CNC2CCN(Cc3ccccc3)CC2)cc1	1	4	2	0	-1
O=C(NNc1ncnc2ccccc12)c1cccc(Cl)c1	1	11*	5.8*	1	3
Cn1c(NCc2ccc(Cl)cc2)nc2ccccc21	3	13*	1	1.5*	6
O=C(c1cc2cc(Br)ccc2[nH]1)N1CCc2ccccc21	0	4	1	1	4
CCOc1ccc(NC(=O)c2ccncc2)cc1	0	0	4	-1	1
COc1ccccc1N1CCN(/N=C/c2ccc(C(=O)O)cc2)CC1	1	11*	1	0	3
N#Cc1cc2c(nc1SCC(=O)Nc1nccs1)CCCCC2	7.7*	21*	2	1.0*	11*
OCc1ccc2c(c1)c(-c1ccc3c(c1)OCCO3)c(-c1ccccc1)n2-c1ccccc1	0	-1	4.4*	0	2
OCCOCCNc1ncnc2c1cnn2-c1ccccc1	1	8	0	0	0
C#CCNC(=O)C[C@H]1C(=O)N(CCc2ccc(Cl)cc2)C2=CCCC[C@@]21C(=O)OCC	-2	-2	·	-2	-5
COc1ccc2nc(C)cc(SCC(NC(C)=O)C(=O)OC(C)C)c2c1 (stereo not given)	0	0	4.6*	-1	-1
O=C1Cc2ccccc2C(=O)N1OCc1ccc(Cl)cc1	0	-1	-1	0.9*	3
Cc1ccc(C(=O)Nc2nc3ccc(S(C)(=O)=O)cc3s2)o1	0	12*	1	-1	2
Cc1cc(C(=O)CN2C(=O)C3CC=CCC3C2=O)c(C)n1-c1ccccc1 (stereo not given)	2	11*	1	-1	5
O=C(NNC1CC(=O)N(c2ccccc2)C1=O)c1cccnc1 (stereo not given)	0	2	1	-1	0
O=C(CSc1nnc(-c2cccnc2)n1-c1ccc(Cl)cc1)c1ccc2ccccc2c1	0	1	·	-1	-2
COC(=O)C1=C(C)N(Cc2cccc(C(F)(F)F)c2)C(=NCc2ccc3c(c2)OCO3)NC1CCc1ccccc1 (stereo not given)	1	-1	·	-1	0
